Laboratory results reported in PubChem BioAssay (NCATS).
Inconclusive results are not listed. Activity calls are given as the source filed them. The call rests on the fitted dose curve; in most records, active means well fitted curve in the direction sought with a large enough effect; inconclusive means small, poorly fitted or top-dose-only effect, or another doubt; inactive means no such curve, though single readings can be large; an effect the other way counts as inactive or inconclusive.

What was measured:
MCC-13 = assay: qHTS assay to identify novel small-molecules to repurpose for Merkel cell carcinoma treatment (AID 1296009); conditions: MCC and control cell lines, CellTiter-Glo viability, 72 h; series mostly up to 46 µM; further: nearly all actives have a fitted effect of over 60% in size
Summary of the method: (§1)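 CellTiter-Glo luminescence after 72 hr compound exposure at 37 degree celsius gave cell viability. Libraries NPC and MIPE were run as 8- and 11-point dose responses; RLUs normalized to DMSO (negative) and no-cell (cytotoxicity) controls.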

MCC-26 = assay: as above; conditions: MCC and control cell lines, CellTiter-Glo viability, 72 h; series mostly up to 46 µM
Summary of the method: as §1

MKL-1 = assay: as above; conditions: MCC and control cell lines, CellTiter-Glo viability, 72 h; series mostly up to 46 µM
Summary of the method: as §1

MKL-2 = assay: as above; conditions: MCC and control cell lines, CellTiter-Glo viability, 72 h; series mostly up to 46 µM
Summary of the method: as §1

UISO = assay: as above; conditions: MCC and control cell lines, CellTiter-Glo viability, 72 h; series mostly up to 46 µM
Summary of the method: as §1

WaGa = assay: as above; conditions: MCC and control cell lines, CellTiter-Glo viability, 72 h; series mostly up to 46 µM
Summary of the method: as §1

C33A = assay: Primary qHTS to identify gynecologic anti-cancer compounds using libraries of approved drugs and bioactive compounds (AID 1345084); conditions: Gynecologic cancer cell panel viability, ATPlite luminescence, 48 h; series mostly up to 57.5 µM; further: nearly all actives have a fitted effect of over 55% in size
Summary of the method: (§2)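 Cytotoxicity screen measuring ATP content by luciferase luminescence. Each compound is applied at five concentrations for 48 h at 37 C with 5% CO2.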

CASKI = assay: as above; conditions: Gynecologic cancer cell panel viability, ATPlite luminescence, 48 h; series mostly up to 57.5 µM
Summary of the method: as §2

CAOV3 = assay: as above; conditions: Gynecologic cancer cell panel viability, ATPlite luminescence, 48 h; series mostly up to 57.5 µM
Summary of the method: as §2
On the % scale 0 is the no-effect control and ±100 the full control effect; potency means the concentration at half of the fitted maximal effect.

CCCCCCCCCCCCCCCC(=O)O
inactive: Potency (MCC-13) | Potency (MCC-26) | Potency (MKL-1) | Potency (MKL-2) | Potency (UISO) | Potency (WaGa) | Potency (C33A) | Potency (CASKI)

CCN(CC)CCNC(=O)c1cc(Br)c(N)cc1OC
inactive: Potency (MCC-13) | Potency (MCC-26) | Potency (MKL-1) | Potency (MKL-2) | Potency (UISO) | Potency (WaGa) | Potency (C33A) | Potency (CAOV3) | Potency (CASKI)

O=C(O)P(=O)(O)O
inactive: Potency (MCC-13) | Potency (MCC-26) | Potency (MKL-1) | Potency (MKL-2) | Potency (UISO) | Potency (WaGa) | Potency (C33A) | Potency (CASKI)

C=C[C@H]1CN2CC[C@H]1C[C@@H]2[C@@H](O)c1ccnc2ccc(OC)cc12
inactive: Potency (MCC-13) | Potency (MCC-26) | Potency (MKL-1) | Potency (MKL-2) | Potency (UISO) | Potency (WaGa) | Potency (C33A) | Potency (CAOV3) | Potency (CASKI)

CC(=O)Oc1ccc(C)cc1
inactive: Potency (MCC-13) | Potency (MCC-26) | Potency (MKL-1) | Potency (MKL-2) | Potency (UISO) | Potency (WaGa) | Potency (C33A) | Potency (CAOV3) | Potency (CASKI)

C[C@H]1O[C@@H](O[C@H]2CC[C@@]3(C)[C@H](CC[C@@H]4[C@@H]3C[C@@H](O)[C@]3(C)[C@@H](C5=CC(=O)OC5)CC[C@]43O)C2)C[C@H](O)[C@@H]1O[C@H]1C[C@H](O)[C@H](O[C@H]2C[C@H](O)[C@H](O[C@@H]3O[C@H](CO)[C@@H](O)[C@H](O)[C@H]3O)[C@@H](C)O2)[C@@H](C)O1
active: Potency (MCC-13) 335 nM | Potency (MCC-26) 668 nM | Potency (MKL-1) 531 nM | Potency (MKL-2) 299 nM | Potency (UISO) 299 nM | Potency (C33A) 282 nM | Potency (CAOV3) 501 nM | Potency (CASKI) 1580 nM

CN(C)CCN1C(=O)c2ccccc2N(C)c2ccccc21
inactive: Potency (MCC-13) | Potency (MCC-26) | Potency (MKL-1) | Potency (MKL-2) | Potency (UISO) | Potency (WaGa) | Potency (C33A) | Potency (CASKI)

O=[N+]([O-])c1cccc(S(=O)(=O)NCCNS(=O)(=O)c2cccc([N+](=O)[O-])c2)c1
inactive: Potency (MCC-13) | Potency (MCC-26) | Potency (MKL-1) | Potency (MKL-2) | Potency (UISO) | Potency (WaGa) | Potency (C33A) | Potency (CASKI)

CN1CCN(c2c(F)cc3c(=O)c(C(=O)O)cn4c3c2SCC4)CC1
inactive: Potency (MCC-13) | Potency (MCC-26) | Potency (MKL-1) | Potency (MKL-2) | Potency (UISO) | Potency (WaGa) | Potency (C33A) | Potency (CASKI)

Cl/C(=C\n1cncn1)c1ccc(Cl)cc1Cl
inactive: Potency (MCC-13) | Potency (MCC-26) | Potency (MKL-1) | Potency (MKL-2) | Potency (UISO) | Potency (WaGa) | Potency (C33A) | Potency (CASKI)

O=C(NC1CCN(CCc2c[nH]c3ccccc23)CC1)c1ccccc1
inactive: Potency (MCC-13) | Potency (MCC-26) | Potency (MKL-1) | Potency (MKL-2) | Potency (UISO) | Potency (WaGa) | Potency (C33A) | Potency (CASKI)

N[C@H](C(=O)O)[C@@H](O)c1ccc(O)c(O)c1
inactive: Potency (MCC-13) | Potency (MCC-26) | Potency (MKL-1) | Potency (MKL-2) | Potency (UISO) | Potency (WaGa) | Potency (C33A) | Potency (CASKI)

CCN[C@@H]1C[C@H](N)[C@@H](OC2OC(CN)=CCC2N)[C@H](O)[C@H]1O[C@H]1OC[C@](C)(O)[C@H](NC)[C@H]1O (stereo partly specified)
inactive: activity change, negative = cytotoxicity (MCC-13) 16.3% [at 0.597 µM] | activity change, negative = cytotoxicity (MCC-26) 2.75% [at 0.597 µM] | activity change, negative = cytotoxicity (MKL-1) 9.5% [at 0.597 µM] | activity change, negative = cytotoxicity (MKL-2) 2.5% [at 0.597 µM] | activity change, negative = cytotoxicity (UISO) 19.1% [at 0.597 µM] | activity change, negative = cytotoxicity (WaGa) 13.3% [at 0.597 µM] | activity change, negative = cytotoxicity (C33A) 4.69% [at 0.462 µM] | activity change, negative = cytotoxicity (CASKI) -0.808% [at 0.462 µM]

CC(=O)Nc1ccc(CC(=O)O)cc1
inactive: Potency (MCC-13) | Potency (MCC-26) | Potency (MKL-1) | Potency (MKL-2) | Potency (UISO) | Potency (WaGa) | Potency (C33A) | Potency (CAOV3) | Potency (CASKI)

CCNC(=O)/C=C/c1cccc(Br)c1
inactive: Potency (MCC-13) | Potency (MCC-26) | Potency (MKL-1) | Potency (MKL-2) | Potency (UISO) | Potency (WaGa) | Potency (C33A) | Potency (CASKI)

COc1ccc(C(=O)c2ccccc2)c(O)c1
inactive: Potency (MCC-13) | Potency (MCC-26) | Potency (MKL-1) | Potency (MKL-2) | Potency (UISO) | Potency (WaGa) | Potency (C33A) | Potency (CASKI)

CC(=O)OC[C@H]1O[C@@H](n2ncc(=O)[nH]c2=O)[C@H](OC(C)=O)[C@@H]1OC(C)=O
inactive: Potency (MCC-13) | Potency (MCC-26) | Potency (MKL-1) | Potency (MKL-2) | Potency (UISO) | Potency (C33A) | Potency (CAOV3)

Cc1cn([C@H]2C[C@H](F)[C@@H](CO)O2)c(=O)[nH]c1=O
inactive: Potency (MCC-13) | Potency (MCC-26) | Potency (MKL-1) | Potency (MKL-2) | Potency (UISO) | Potency (WaGa) | Potency (C33A) | Potency (CAOV3) | Potency (CASKI)

O=C(O)C(Cc1cc(I)c(O)c(I)c1)c1ccccc1 (stereo unspecified)
inactive: Potency (MCC-13) | Potency (MCC-26) | Potency (MKL-1) | Potency (MKL-2) | Potency (UISO) | Potency (WaGa) | Potency (C33A) | Potency (CASKI)
